The text below walks through data of PubChem BioAssay (NCI).

SMILES strings stand for the structures. This is part of a sample that, as a whole, favours compounds with a hit. Of some 83,000 tested, about 20% had one in any assay.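 Note: values are percent growth. 100 is the growth of untreated cells, values between 100 and 0 indicate rising inhibition; between -100 and 0 indicates cell death.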 A number with no mark means an inactive call. Active and inactive are the calls of the source. Rule for the calls: active = growth percent below 10; inactive = the rest.

Test systems include HCT-15 colon; HT29 colon; SNB-75 CNS; SNB-19 CNS; U251 CNS; PC-3 prostate; SK-MEL-5 melanoma; UACC-62 melanoma; LOX IMVI melanoma; SK-MEL-28 melanoma.
Holding throughout (assay): NCI-60 one-dose screen, 48 h (100 = growth as untreated, 0 = no growth, -100 = all killed)
Common to all, as to details: 10 µM unless noted

As to `COc1cc(-c2nc(SC(C)C)nc(Nc3ccccc3C)c2C#N)cc(OC)c1OC`, the growth is 102% in the assay with HCT-15 colon; 109% in the assay with HT29 colon; 108% in the assay on SNB-75 CNS; 100% in the assay with SNB-19 CNS; 108% with U251 CNS; 104% with PC-3 prostate. In addition, the growth is 102% in the assay with SK-MEL-5 melanoma, 97.2% with UACC-62 melanoma, 102% with LOX IMVI melanoma and 107% in the assay on SK-MEL-28 melanoma.

`COc1ccc2nc(-n3nc(C)cc3C)c(-n3nc(C)cc3C)nc2c1`: the growth in the assay with HCT-15 colon is 102%; with HT29 colon, 100%; with SNB-75 CNS, 116%; in the assay on SNB-19 CNS it was 102%; in the assay on U251 CNS, 106%; with PC-3 prostate, 105%. Also, the growth in the assay with SK-MEL-5 melanoma is 100%; in the assay with UACC-62 melanoma, 105%; in the assay with LOX IMVI melanoma, 101%; in the assay on SK-MEL-28 melanoma it was 107%.

Consider `O=C1NC(=O)C2(CCCC2C(=O)O)N1` (stereo not given), for which the growth in the assay with HCT-15 colon is 99.1%; in the assay on HT29 colon, 108%; in the assay with SNB-75 CNS, 83.4%; in the assay on SNB-19 CNS, 106%; in the assay with U251 CNS it was 96.7%; in the assay on PC-3 prostate, 92.6%. In addition, the growth with SK-MEL-5 melanoma is 110%; with UACC-62 melanoma, 103%; with LOX IMVI melanoma, 91.1%; with SK-MEL-28 melanoma, 110%.

On to `CCOC(=O)c1c(Cl)c2c(n1Cc1ccc(OC)cc1)-c1oncc1CCC2`, for which the growth in the assay on HCT-15 colon was 83.7%; with HT29 colon, 78.8%; in the assay with SNB-75 CNS it was 75%; in the assay on SNB-19 CNS it was 89.1%; in the assay on U251 CNS, 89.3%; with PC-3 prostate, 58.6%. For the same compound, the growth in the assay with SK-MEL-5 melanoma is 72.1%; in the assay with UACC-62 melanoma, 73.6%; in the assay on LOX IMVI melanoma, 77.8%; in the assay with SK-MEL-28 melanoma it was 101%.

As to `Cc1ccc(S(=O)(=O)c2ccc3[nH]c(=O)[nH]c(=O)c3c2)cc1`, the growth with HCT-15 colon was 103%; in the assay with HT29 colon it was 107%; in the assay with SNB-75 CNS it was 92.4%; in the assay on SNB-19 CNS it was 94.3%; with U251 CNS, 95.1%; in the assay with PC-3 prostate, 86.2%. For the same compound, the growth in the assay on SK-MEL-5 melanoma is 103%; in the assay with UACC-62 melanoma it was 92.9%; in the assay on LOX IMVI melanoma, 101%; with SK-MEL-28 melanoma, 114%.

Regarding `Cc1cccc2c(=O)c3c(sc12)c(NCCNCCO)nc1ccccc13`, the growth with HCT-15 colon was 0.304% (active); with HT29 colon, -55.4% (active); in the assay with SNB-75 CNS, 32.8%; with SNB-19 CNS, 49.6%; with U251 CNS, 13.4%; with PC-3 prostate it was 38.7%. Moreover, the growth was 39.5% in the assay on SK-MEL-5 melanoma, 26% in the assay on UACC-62 melanoma, -89.8% (active) with LOX IMVI melanoma and -67.4% (active) with SK-MEL-28 melanoma.

Consider `Cc1cc(O)cc2c1[C@H]1CC[C@]3(C)[C@@H](O)CC[C@H]3[C@@H]1C=C2`, for which the growth is 78.7% with HCT-15 colon; 93.5% in the assay with HT29 colon; 76.2% with SNB-75 CNS; 94.7% in the assay with SNB-19 CNS; 92.5% in the assay on U251 CNS; 86.3% with PC-3 prostate. Further, the growth in the assay on SK-MEL-5 melanoma was 83.8%; in the assay with UACC-62 melanoma, 73.5%; in the assay with LOX IMVI melanoma, 81.3%; in the assay on SK-MEL-28 melanoma it was 99.8%.

Turning to `Cc1c(C(=O)Nc2nc(-c3ccccc3)cs2)nnn1-c1ccccc1Br`, the growth is 29.5% [50 µM] in the assay on HCT-15 colon; 16.3% [50 µM] with HT29 colon; 67.8% [50 µM] in the assay on SNB-75 CNS; 61.1% [50 µM] with SNB-19 CNS; 50.8% [50 µM] in the assay with U251 CNS; 44.8% [50 µM] in the assay on PC-3 prostate. Further, the growth with SK-MEL-5 melanoma was -68.6% [50 µM] (active); with UACC-62 melanoma, 39.4% [50 µM]; in the assay on LOX IMVI melanoma, 12% [50 µM]; with SK-MEL-28 melanoma, 44.5% [50 µM].

With `O=C1C=CC(=O)N1CCCCCCCCCCN1C(=O)C=CC1=O`, the growth with HCT-15 colon is 92.4%; in the assay with HT29 colon, 63.2%; with SNB-75 CNS, 95.7%; in the assay with SNB-19 CNS it was 108%; with U251 CNS, 76.9%; in the assay with PC-3 prostate it was 82.2%. The growth in the assay with SK-MEL-5 melanoma is 95.8%; in the assay on UACC-62 melanoma it was 102%; with LOX IMVI melanoma, 42.9%; in the assay with SK-MEL-28 melanoma, 97%.

In the case of `Cc1ccccc1-n1nnc(C(=O)Nc2ccc(-c3ccccc3)cn2)c1C`, the growth was 39.8% [50 µM] in the assay with HCT-15 colon; 28.1% [50 µM] with HT29 colon; 83.6% [50 µM] in the assay on SNB-75 CNS; 62.6% [50 µM] in the assay on SNB-19 CNS; 64.9% [50 µM] in the assay on U251 CNS; 40.5% [50 µM] with PC-3 prostate. The growth with SK-MEL-5 melanoma is -41.8% [50 µM] (active); with UACC-62 melanoma it was 45.6% [50 µM]; with LOX IMVI melanoma, 48.1% [50 µM]; in the assay with SK-MEL-28 melanoma it was 56.8% [50 µM].

As to `CN(C)c1ccc(/C=C(\C#N)c2cc3ccccc3n2C)cc1`, the growth is 20.6% in the assay with HCT-15 colon; 10.3% in the assay on HT29 colon; 20.8% in the assay with SNB-75 CNS; 31% with SNB-19 CNS; 19.4% with U251 CNS; 34.4% in the assay on PC-3 prostate. The growth was 19.3% with SK-MEL-5 melanoma, 38.5% in the assay on UACC-62 melanoma, 31.5% in the assay with LOX IMVI melanoma and 67.2% with SK-MEL-28 melanoma.

With `COc1cc(Cn2cc(F)c(=O)[nH]c2=O)cc(OC)c1`, the growth was 103% [50 µM] with HCT-15 colon; 110% [50 µM] in the assay with HT29 colon; 91.2% [50 µM] with SNB-75 CNS; 101% [50 µM] in the assay with SNB-19 CNS; 106% [50 µM] in the assay with U251 CNS; 101% [50 µM] in the assay on PC-3 prostate. Moreover, the growth was 103% [50 µM] with SK-MEL-5 melanoma, 97.5% [50 µM] with UACC-62 melanoma, 86.2% [50 µM] with LOX IMVI melanoma and 109% [50 µM] in the assay on SK-MEL-28 melanoma.
